Screening data: PubChem, several laboratories
The list is not random: actives were taken first. Their share in the collection is about 4.2%.
Wnt bcat act: activators of Wnt/beta-catenin signaling; Wnt/beta-catenin reporter cell assay, activator, plate reader; activation, % at 9.35 µM; actives 1.2% (n = 300,000); in the data active = activation above about 30%, passing the limit was not always enough; inconclusive = no clear call, values can overlap the other calls;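 also: 0% = neutral control wells and 100% = positive control wells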
esBAF inh: SWI/SNF esBAF complex inhibition; mouse ES cells, Bmi1-luciferase knock-in reporter, 24 h; 100% = twice the neutral-well signal; reporter increase, % at 12.5 µM; actives 2% (n = 350,000); AID 602393; in the data active = activation above about 40%; inconclusive = no clear call, values can overlap the other calls;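 also: 0% = median of the plate's neutral control wells and 100% = double that signal; a rise in the Bmi1 reporter signal indicates esBAF inhibition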
DAX1 inh: DAX1 (NR0B1) inhibition, primary screen | HEK293T StAR-luciferase reporter, SF-1/DAX-1 repression relief | inhibition, % at 6.8 µM | actives 1.1% (n = 370,000) | AID 652010;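 active = inhibition above the mean over all tested compounds plus 3 SD, cut at about 3.6% in these data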;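 also: 0% = DAX-1 cells with DMSO and 100% = cells lacking DAX-1 with DMSO; higher inhibition means more luminescence from relief of DAX-1 repression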
hcDAF-12 act: H. contortus DAF-12 activation, primary screen; HEK293 hcDAF-12 lit1-tk-luc reporter, luminescence; 0% DMSO, 100% Δ7-dafachronic acid; activation, % at 6.8 µM; actives 1.4% (n = 370,000); AID 652067;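 active = activation above the mean of all tested compounds plus 3 SD, cut at about 5.5% in these data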;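 also: 100% = response to 3 µM Δ7-dafachronic acid high control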
hgDAF-12 ag: agonists of H. glycines DAF-12 nuclear receptor; HEK293 GAL4-hgDAF12 UAS-luciferase reporter, agonist luminescence; normalized to butyrate control; activation, % at 6.8 µM; actives 1.8% (n = 370,000); AID 687014;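 active = activation above a cutoff set at the mean of all screened compounds plus 3 SD, cut at about 10% in these data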;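 also: 0% = DMSO wells and 100% = sodium butyrate wells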
ssDAF-12 act: S. stercoralis DAF-12 activation, primary screen; HEK293 ssDAF-12/GRIP1 lit1-tk-luc reporter, luminescence; % of 3 µM dafachronic acid response; activation, % at 6.8 µM; actives 1% (n = 370,000); AID 652126;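 active = activation above the mean over all tested compounds plus 3 SD, cut at about 0.9% in these data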;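 also: 0% = DMSO-only wells and 100% = 3 µM delta7-dafachronic acid wells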
LXR ag: activates human LXR-beta, counter-screen for hcDAF-12 agonists | shares compounds with hcDAF-12 act | HEK293 Gal4-LXR tk-luc reporter, luminescence, 24 h; normalized: DMSO 0%, positive control 100% | activation, % at 6.8 µM | 3,400 tested, under 10 active;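 active = mean percent activation of the reporter above a cutoff set as the average over tested compounds plus their standard deviation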
Target sequence (P55055 whole entry, looked up, the tested form may be a part): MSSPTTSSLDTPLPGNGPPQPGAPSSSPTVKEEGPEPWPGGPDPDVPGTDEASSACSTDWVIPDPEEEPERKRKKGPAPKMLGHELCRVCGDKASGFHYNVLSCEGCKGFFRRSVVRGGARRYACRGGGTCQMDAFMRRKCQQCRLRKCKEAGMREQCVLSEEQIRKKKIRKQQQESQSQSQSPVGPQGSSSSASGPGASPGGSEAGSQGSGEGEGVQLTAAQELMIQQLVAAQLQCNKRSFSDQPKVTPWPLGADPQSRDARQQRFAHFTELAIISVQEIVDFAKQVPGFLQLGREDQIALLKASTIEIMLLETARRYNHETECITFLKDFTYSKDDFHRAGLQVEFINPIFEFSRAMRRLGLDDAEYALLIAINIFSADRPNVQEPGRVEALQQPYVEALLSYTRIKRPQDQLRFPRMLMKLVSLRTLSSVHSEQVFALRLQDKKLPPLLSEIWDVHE
hcDAF12 conf: confirmation of H. contortus DAF-12 agonists. activation, % at 6.8 µM. actives 61% (n = 3,400). AID 743032. shares compounds with hcDAF-12 act. HEK293 hcDAF-12 lit1-tk-luc reporter, luminescence; % of Δ7-dafachronic acid response;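 active = mean activation across triplicate tests above the threshold derived from the earlier primary screen, cut at about 5.5% in these data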;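 also: 0% = DMSO only wells and 100% = 3 µM Δ7-dafachronic acid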
hgDAF12 ag: confirmation of H. glycines DAF-12 agonists. shares compounds with hgDAF-12 ag. HEK293 GAL4-hgDAF12 luciferase reporter, agonist mode; percent of butyrate response. activation, % at 6.8 µM. actives 80% (n = 3,300);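 active = mean activation over triplicate wells above the hit cutoff derived from the earlier primary screen, cut at about 11% in these data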;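 also: 0% = DMSO low control and 100% = 2 mM sodium butyrate high control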
LXRb DAF12 ctr: activates human LXR-beta, counter-screen for DAF-12 agonists. shares compounds with hgDAF-12 ag. HEK293 Gal4-LXR luciferase reporter, 24 h. activation, % at 6.8 µM. 3,300 tested, under 10 active. AID 743051;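 active = mean activation of the triplicate above a set limit carried over from the primary screen, none filed active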
Active calls of the source: *; ? = inconclusive; nt = no result given.

SMILES	Wnt bcat act	esBAF inh	DAX1 inh	hcDAF-12 act	hgDAF-12 ag	ssDAF-12 act	LXR ag	hcDAF12 conf	hgDAF12 ag	LXRb DAF12 ctr
CC(=Nc1cccc(C)c1)c1sc2ccccc2c1O	nt	52*	2	15*	14*	4.0*	1	13*	25*	1
CCc1cccc(NC(=O)c2cnn(-c3ccccc3)c2C)c1	5	14	3	7.9*	19*	0	1	4	16*	1
Cc1cc(N)n(-c2cc(C)c3ccccc3n2)n1	-2	nt	4	9.9*	17*	1.6*	1	13*	17*	1
CC(=O)N(C)C[C@@H]1Oc2cc(-c3ccccc3C)ccc2S(=O)(=O)N([C@H](C)CO)C[C@@H]1C	nt	-1	nt	nt	nt	nt	nt	nt	nt	nt
C[C@@H]1CCCCO[C@@H](CN(C)S(=O)(=O)c2cn(C)cn2)[C@H](C)CN([C@H](C)CO)C(=O)c2cc(NC(=O)CCC(F)(F)F)ccc2O1	nt	1	nt	nt	nt	nt	nt	nt	nt	nt
C[C@@H]1CCCCO[C@@H](CN(C)Cc2ccc(Cl)c(Cl)c2)[C@@H](C)CN([C@@H](C)CO)C(=O)c2cc(NS(=O)(=O)c3ccccc3)ccc2O1	nt	-3	nt	nt	nt	nt	nt	nt	nt	nt
C(=C\c1ccccn1)/c1ccccn1	13	26	1	0	4	0	nt	nt	nt	nt
CSc1ncccc1C(=O)Nc1cc(C)ccn1	2	-8	0	0	-1	-1	nt	nt	nt	nt
CCOc1ccc(NC(=O)c2nsc(Cl)c2Cl)cc1	54*	38	4.4*	7.2*	18*	0.9*	1	6.6*	18*	1
CC1=CN2C(=N)/C(=C/c3ccco3)C(=O)N=C2S1	20	nt	4.0*	10*	16*	1.6*	1	3	12*	1
C[C@H](CO)N1C[C@H](C)[C@@H](CN(C)C(=O)C2CC2)Oc2cc(-c3cncnc3)ccc2S1(=O)=O	nt	-3	nt	nt	nt	nt	nt	nt	nt	nt
Cc1c(C(=O)Nc2nccs2)oc2ccccc12	80*	70*	3	15*	18*	3.2*	1	13*	25*	1
NCC[C@@H]1CC[C@@H](NC(=O)C2CCC2)[C@@H](CO)O1	nt	-3	nt	nt	nt	nt	nt	nt	nt	nt
Cc1ccc(-c2cc(-c3ccccc3[N+](=O)[O-])[nH]n2)c(O)c1	21	70*	3	9.9*	14*	2.3*	1	9.6*	16*	1
Cc1cc(N2CCCCC2)n2ncc(-c3ccccc3)c2n1	nt	nt	2	5	3	-1	nt	nt	nt	nt
COc1cccc(NC(=O)Nc2ccc3c(c2)C(=O)N(C)[C@H]2CC[C@H](CC(=O)O)O[C@@H]2CO3)c1	nt	-7	nt	nt	nt	nt	nt	nt	nt	nt
Cc1c(C(=O)O/N=C(\N)c2ccccn2)cccc1[N+](=O)[O-]	-1	nt	2	16*	17*	3.0*	1	10*	20*	1
O=C(Nc1nccs1)c1ccc(-c2ccc(Cl)cc2)o1	52*	nt	4.3*	6.6*	17*	1.3*	2	4	22*	1
C[C@H](CO)N1C[C@H](C)[C@H](CN(C)S(C)(=O)=O)Oc2ccc(NS(=O)(=O)c3cn(C)cn3)cc2C1=O	nt	0	nt	nt	nt	nt	nt	nt	nt	nt
C/C=C/c1cnc2c(c1)C(=O)N([C@@H](C)CO)C[C@@H](C)[C@H](CN(C)C(=O)c1cccc(F)c1)O2	nt	2	nt	nt	nt	nt	nt	nt	nt	nt
O=C(N/N=C/c1c[nH]c2ccccc12)c1cccs1	43*	nt	1	6.9*	14*	1.7*	1	6.4*	11*	0
Cc1ccc(NC(=O)CCCSc2nc3ccccc3[nH]2)cc1	2	nt	0	-1	-5	-1	nt	nt	nt	nt
CN(C)C(=O)C[C@H]1CC[C@@H]2[C@H](COc3ccc(NC(=O)C4CC4)cc3C(=O)N2C)O1	nt	3	nt	nt	nt	nt	nt	nt	nt	nt
Cc1cc(C(=O)COC(=O)c2ccc(N)c([N+](=O)[O-])c2)c(C)n1-c1ccc2c(c1)OCO2	nt	11	-1	-2	1	-2	nt	nt	nt	nt
COc1ccccc1NC(=O)c1ccc2c(c1)OCO2	12	14	1	3	9	-1	nt	nt	nt	nt
SMILES	Wnt bcat act	esBAF inh	DAX1 inh	hcDAF-12 act	hgDAF-12 ag	ssDAF-12 act	LXR ag	hcDAF12 conf	hgDAF12 ag	LXRb DAF12 ctr
O=C(Nc1ncc(Cc2ccccc2)s1)c1cccs1	nt	-17	3	8.4*	15*	1	2	8.0*	20*	1
COc1ccc(/C=C/c2nc(-c3ccccc3O)n(-c3ccccc3)n2)cc1	-1	2	1	-1	-1	-1	nt	nt	nt	nt
C=CCn1c(SCC(=O)Nc2ccc(-c3nc4ccc(C)cc4s3)cc2)nnc1-c1ccccc1	30	23	4.5*	7.2*	18*	0	1	2	10	1
COc1ccc2[nH]c(C(=O)Nc3cccc(C)n3)cc2c1	0	-25	3.7*	7.9*	15*	0.9*	2	6.2*	22*	1
O=C(N/N=C/c1cccc2ccccc12)c1cccs1	34*	67*	3	8.2*	17*	1	1	7.3*	16*	1
CC12COC3(C(=O)Nc4ccc5ccccc5c4)CC1CCC32C (stereo unspecified)	7	nt	2	7.3*	19*	1.9*	1	6.9*	16*	0
CN1CCSc2ccc(C(=O)Nc3cccc(F)c3)cc21	10	50*	3.8*	11*	24*	2.0*	1	8.3*	25*	1
Cc1ccc(N2C(=O)c3ccccc3NC2(C(=O)O)c2ccccc2)cc1Cl (stereo unspecified)	57*	60*	2	9.9*	19*	0	0	3	12*	0
COc1ccc(S(=O)(=O)N2C[C@H](O)COC[C@H]3O[C@H](CC(=O)NCCCN(C)C)CC[C@@H]32)cc1	nt	-3	nt	nt	nt	nt	nt	nt	nt	nt
CO[C@@H]1CC[C@@H]2CCN(C)C(=O)[C@@H](C)CN(C)C(=O)c3cccc(C#N)c3OC[C@@H]1O2	nt	-9	nt	nt	nt	nt	nt	nt	nt	nt
CC(=O)Nc1sc2c(c1-c1nc3ccccc3s1)CCCN(C(C)C)C2	nt	nt	nt	42*	24*	7.3*	2	21*	6	1
Cc1ccsc1C(=O)Nc1nc2ccccc2[nH]1	0	-37	4.5*	10*	17*	1.1*	1	10*	17*	1
